This is a sample that favours compounds with a hit; in the whole collection about 0.66% have one here.
gsp agonist – gsp mutant agonism; gsp mutant cells, cAMP HTRF, 30 min; Potency, µM (top dose mostly 76.9 µM), for inactives: at the top dose activation (cAMP increase), actives largely listed as activators; 340,000 tested, 0.13% active; active means well fitted activation curve with a large enough effect; inconclusive means small, poorly fitted or top-dose-only effect, or another doubt; inactive means no such curve, though single readings can be large or run the other way; cell line not stated here;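 further: phosphodiesterase inhibitor Ro 20-1724 added with compounds to block cAMP breakdown; nearly all actives have a fitted effect of over 60% in size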
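Cells in DMEM/10% FBS with G418 were pretreated with compounds in DMSO plus […] (300 uM stock) for 30 min at 37C. cAMP was measured by HTRF (cAMP-d2 plus anti-cAMP antibody-K) after 30 min at room temperature.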
Rango release inh – inhibition of RanGTP-driven Rango-importin beta dissociation; 340,000 tested, 0.071% active; O95149+P62826; Potency, µM (highest dose often 46.1 µM), for inactives: top-dose activity change, negative = inhibition; Biochemical FRET Rango-importin beta, RanGTP-induced dissociation; further: % of control where 0% means no effect; nearly all actives have a fitted effect of over 45% in size
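Compounds preincubate 5 min with complex of recombinant Rango and importin beta in PBS with 1 mM DTT. Ran (0.6 uM) loaded with 2 mM GTP plus 0.2 uM RCC1 starts dissociation; FRET is recorded 45 min later.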
gsp antag – antagonists of gsp mutant (McCune-Albright syndrome); gsp-mutant cells, cAMP HTRF, 30 min; Potency, µM (titrated, usually from 76.9 µM), inactives show top-dose activity change, negative = inhibition, hits mostly inhibitors; 340,000 tested, 0.4% active; calls by dose curve; cell line not stated here;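 further: intracellular cAMP measured with PDE inhibitor Ro 20-1724 present during compound exposure; on the % scale 0 is the no-effect control and ±100 the full control effect; nearly all actives have a fitted effect of over 65% in size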
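HTRF cAMP measurement after 30 min RT detection following 30 min, 37C compound treatment alongside […] (added as 300 uM solution) in G418-selected cells seeded at 2000/well and grown 16–24 h.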
Rango-impB inh – inhibitors of Rango-importin beta complex formation. Q14974. Rango CFP/YFP FRET sensor + importin beta, 45 min. Potency, µM (top dose mostly 92.2 µM), for the others: top-dose inhibition of complex formation. 340,000 tested, 0.031% active. AID 540263;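 further: 0% = DMSO wells and 100% = buffer wells lacking importin beta; nearly all actives have a fitted effect of over 15% in size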
Target sequence (Q14974 whole entry, looked up): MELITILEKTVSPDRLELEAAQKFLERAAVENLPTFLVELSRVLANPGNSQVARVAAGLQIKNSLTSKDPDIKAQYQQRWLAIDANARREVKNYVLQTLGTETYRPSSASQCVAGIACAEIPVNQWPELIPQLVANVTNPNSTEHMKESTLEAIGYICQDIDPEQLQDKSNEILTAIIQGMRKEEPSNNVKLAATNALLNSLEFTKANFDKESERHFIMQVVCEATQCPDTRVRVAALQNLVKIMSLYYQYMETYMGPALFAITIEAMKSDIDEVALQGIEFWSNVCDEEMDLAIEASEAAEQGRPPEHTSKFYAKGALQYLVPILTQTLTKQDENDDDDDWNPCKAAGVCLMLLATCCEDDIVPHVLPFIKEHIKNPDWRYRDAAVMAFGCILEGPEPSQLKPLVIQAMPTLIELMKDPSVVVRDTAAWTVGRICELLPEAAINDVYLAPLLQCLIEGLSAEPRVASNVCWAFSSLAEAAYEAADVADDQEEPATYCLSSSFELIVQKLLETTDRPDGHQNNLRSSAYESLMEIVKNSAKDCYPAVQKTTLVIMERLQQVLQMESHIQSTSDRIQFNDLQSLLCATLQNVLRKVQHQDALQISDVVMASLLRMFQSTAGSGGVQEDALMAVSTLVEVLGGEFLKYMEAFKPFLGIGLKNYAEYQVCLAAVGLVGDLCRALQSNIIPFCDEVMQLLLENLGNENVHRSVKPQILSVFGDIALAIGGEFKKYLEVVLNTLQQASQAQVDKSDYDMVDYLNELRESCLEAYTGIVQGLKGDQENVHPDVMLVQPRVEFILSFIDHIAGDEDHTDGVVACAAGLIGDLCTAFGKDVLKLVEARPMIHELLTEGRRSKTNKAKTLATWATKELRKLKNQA
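Inhibition scored from the CFP 486 nm/YFP 530 nm FRET ratio 45 min after adding 0.125 microM importin beta to 50 nM Rango biosensor preincubated 5 min with compound (room temperature, PBS with DTT, Tween-20, BSA). No-importin wells as positive control.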
Numbers without * were called inactive; ? = inconclusive; . = no result given; [ ] = dose if it differs, or a comment. Unless noted, the call rests on the fitted dose curve. Potency means the concentration at half of the fitted maximal effect.

SMILES	gsp agonist	Rango release inh	gsp antag	Rango-impB inh
COc1ccc(N2CCN(C(=O)C(=O)c3cn(CC(=O)N4CCCC4)c4ccccc34)CC2)cc1	5%	.	.	.
COc1cc(-c2ccc3oc(-c4ccsc4)cc(=O)c3c2)cc(OC)c1OC	-40%	1%	?	-2%
O=[N+]([O-])c1ccc(CN2CC(N3CCC(Cc4ccccc4)CC3)CS2(=O)=O)cc1 (stereo not drawn)	22%	.	.	.
CN1CCCCCC1=Nc1ccc([N+](=O)[O-])cc1	8%[15.4 µM]	-11%	8%	2%
Cc1sc2ncnc(N3CCC(C(=O)NNC(=O)COc4cccc(C(F)(F)F)c4)CC3)c2c1C	28%	1%	50µM*	0%
COc1ccc(OC)c(NC(=O)C(C)OC(=O)c2cc3ccccc3[nH]2)c1 (stereo not drawn)	5%	18%	22µM*	0%
FC(F)(F)c1nc(=S)c2ccccc2[nH]1	2.2µM*	-14%	25%	1%
CCOC(=O)COc1cc2c3c(c(=O)oc2cc1C)CCCC3	-61%	-7%	2%	1%
Cc1sc2ncnc(N3CCC(C(=O)NNC(=O)COc4ccc(Cl)cc4)CC3)c2c1C	?	-11%	32µM*	-1%
CCOC(=O)c1ccc(N2CCN(C(C)=O)CC2)c(NC(=O)c2cccnc2)c1	6%	8%	50µM*	1%
NS(=O)(=O)c1ccc(N=Nc2c[nH]c(=O)c(O)c2)cc1	-30%	23µM*	?	?
COC(=O)c1cc(CSc2nc3ccccc3c(=O)n2C)oc1C	-16%	-6%	35µM*	2%
COCC(=O)N(C)C[C@@H]1Oc2cc(-c3ccc(F)cc3)ccc2S(=O)(=O)N([C@H](C)CO)C[C@H]1C	-7%	.	.	.
CC(OC(=O)CN(C)S(=O)(=O)c1ccc(Cl)cc1)C(=O)Nc1cccc(Cl)c1 (stereo not drawn)	8%	-17%	40µM*	-8%
Cc1cc(C(=O)N/N=C/c2c3ccccc3cc3ccccc23)n[nH]1	-2%[15.4 µM]	?	-4%	?
O=[N+]([O-])c1ccc(-c2cnc(SCc3ccccc3Cl)[nH]2)cc1	-4%	-17%	-10%	10%
Cc1cc(=O)[nH]c2nc3ccccc3n12	-10%	.	.	.
Cc1ccccc1OCC(=O)N/N=C/c1ccc([N+](=O)[O-])o1	-17%	16µM*	-5%	?
Cc1ccc(NC(=O)C2COc3ccccc3O2)cc1 (stereo not drawn)	-45%	10%	-2%	-1%
Cc1cccc(C)c1NC(=O)CN(C)C(=O)C1CCN(c2ncnc3sc(C)c(C)c23)CC1	?	16%	-20%	-10%
CCSc1ccccc1C(=O)Nc1ccc([N+](=O)[O-])cc1OC	-7%	12%	40µM*	-4%
Cc1cc(OCC(=O)Nc2ccc3oc(-c4ccncc4)nc3c2)ccc1Cl	3%	-4%	50µM*	-1%
COc1cccc(-c2csc(N3CCN(C(=S)NCC(C)C)CC3)n2)c1	?	1%	?	3%
Cc1ccc(S(=O)(=O)NC(C(=O)Oc2ccc3c(C)c(Cl)c(=O)oc3c2)c2ccccc2)cc1 (stereo not drawn)	14%	?	11%	?
CC(=O)Nc1ccc(S(=O)(=O)N(CC(=O)NCC2CCCO2)Cc2ccccc2Cl)cc1 (stereo not drawn)	-39%	.	.	.
SMILES	gsp agonist	Rango release inh	gsp antag	Rango-impB inh
Cc1sc2ncnc(N3CCC(C(=O)NNC(=O)COc4ccc(Br)cc4)CC3)c2c1C	-17%[15.4 µM]	23%	32µM*	2%
COc1ccccc1NC(=O)COC(=O)c1c(C)nn(-c2ccccc2)c1C	0%	-2%	32µM*	4%
NS(=O)(=O)c1ccc(S(=O)(=O)N2CCCC(c3ccccc3)C2)cc1 (stereo not drawn)	-7%	.	.	.
O=S(=O)(c1ccccc1)[C@@]1(c2ccc(Br)cc2)C[C@@H]2ON=C(c3ccccc3)[C@@H]2C1	.	-1%	11µM*	-3%
CCOC(=O)c1ccc(-c2ccc3oc(-c4ccsc4)cc(=O)c3c2)cc1F	.	-10%	7.1µM*	0%
COc1ccccc1C#Cc1cnc2c(c1)C(=O)N([C@H](C)CO)C[C@@H](C)[C@@H](CN(C)C(=O)c1ccc3c(c1)OCO3)O2	-17%	.	.	.
CCOc1ccc(/C=N/NC(=O)c2ccccc2O)cc1CN1CC2CC(C1)c1cccc(=O)n1C2 (stereo not drawn)	.	-7%	35µM*	-2%
CCOC(=O)/C(C#N)=C/c1cc2ccccc2nc1N1CCCCC1	11µM*	-3%	3%	5%

Assay outcomes as filed in PubChem BioAssay.
